Experimental data taken from PubChem BioAssay (NCI).
About 83,000 compounds went through this panel and 20% of them were active in at least one assay; those are over-represented in the sample as a whole.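 Treatment: one concentration, 48 hours, 96-well format. Scoring: percent growth, with anything below 10 considered active.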 Unmarked numbers belong to inactive results. Calls of active or inactive are those of the source.

Key:
Experiment in all cases: NCI-60 one-dose screen, 48 h (100 = growth as untreated, 0 = no growth, -100 = all killed)
[1] = tested on: T-47D breast; conditions: 10 µM unless noted
[2] = tested on: BT-549 breast; conditions: 10 µM unless noted
[3] = tested on: MDA-MB-435 melanoma; conditions: 10 µM unless noted
[4] = tested on: SW-620 colon; conditions: 10 µM unless noted
[5] = tested on: MCF7 breast; conditions: 10 µM unless noted
[6] = tested on: HCT-116 colon; conditions: 10 µM unless noted
[7] = tested on: HCC-2998 colon; conditions: 10 µM
[8] = tested on: KM12 colon; conditions: 10 µM unless noted

SMILES | growth [1] | growth [2] | growth [3] | growth [4] | growth [5] | growth [6] | growth [7] | growth [8]
CCOC(=O)C1=C(C)N=C2Sc3cc(OC(F)(F)F)ccc3N2[C@H]1c1ccccn1 | 25.1% | 59.4% | 51.1% | 23.6% | 41.3% | 24.2% | 69.4% | –
Cc1nn(-c2nc3ccccc3[nH]2)c2c1C(c1ccc(O)cc1)CC(=O)N2 (configuration not stated) | 88.7% | 92.7% | 104% | 93.5% | 109% | 101% | 123% | –
O=C1OCC2=C1C(c1cccc(F)c1)c1cc3c(cc1N2CCO)OCCO3 (configuration not stated) | 46.8% | 43.6% | -40.7% (active) | 26.8% | 15.6% | 11.2% | 8.09% (active) | –
Cc1ccc(-c2cc3c(SCC(=O)Nc4cc(C(F)(F)F)ccc4Cl)nccn3n2)cc1 | 101% | 81.2% | 38.7% | 18.2% | 14.7% | 14.7% | 19.5% | –
CC/C=C\C[C@H]1C/C=C2/C(=O)C=C[C@@H]2C/C=C\CCCC(=O)O1 | 39.7% | -20.4% (active) | -45.5% (active) | -51% (active) | -1.97% (active) | -67.5% (active) | -79.4% (active) | -68.7% (active)
COC(=O)c1[nH]cnc1/N=N/N(C)CCO | 91.1% | 98.4% | 112% | 102% | 96% | 93.5% | – | –
CC12O[C@H](C[C@@H](OC(=O)CCC(=O)O)[C@H]1O)n1c3ccccc3c3c4c(c5c6ccccc6n2c5c31)C(=O)NC4=O | 35.8% | -1.04% (active) | 8.34% (active) | 36.2% | 19.2% | 35.6% | 41.3% | –
CCN1CCN(Cc2ccc(NC(=O)Nc3nc(-c4cc(OC)c(OC)c(OC)c4)cs3)cc2C(F)(F)F)CC1 | -23.9% (active) | 45.3% | -51.4% (active) | 3.34% (active) | -15.2% (active) | -58% (active) | -36.6% (active) | –
Nc1nc(N)c2cc(CNc3ccc(C(=O)NC(CC(=O)O)C(=O)O)cc3)ccc2n1 (configuration not stated) | 62.3% | 57.7% | 37.8% | 25.2% | 17.3% | 22.4% | – | –
Cc1cc(Nc2cc(N3CCN(C)CC3)nc(Sc3ccc(NC(=O)C4CC4)cc3)n2)n[nH]1 | 33.1% | 23.5% | 27.6% | 19.3% | 28.5% | 18.3% | 33.9% | –
COC(=O)[C@H](C)NC(=O)[C@@H](OC)[C@@H]1Cc2cc3cc(OC4CC(OC5CC(O)C(O)C(C)O5)C(O)C(C)O4)c(C)c(O)c3c(O)c2C(=O)[C@H]1OC1CC(OC2CC(OC3CC(C)(O)C(O)C(C)O3)C(O)C(C)O2)C(O)C(C)O1 (some centres not stated) | 2.98% (active) | -32.5% (active) | -39.3% (active) | 10.2% | 8.55% (active) | 4.37% (active) | -44% (active) | –
CCCCCCCC(=O)SCC/C=C/[C@@H]1CC(=O)NCc2cc(ccn2)C2=N[C@@](C)(CS2)C(=O)N[C@@H](C(C)C)C(=O)O1 | -6.31% (active) | 36.4% | -22.1% (active) | -1.73% (active) | 14.1% | -17.2% (active) | -67.8% (active) | –
C/C=C/C=N/NC(=S)Nc1ccccc1 | 111% | 96.5% | 109% | 121% | 86% | 97.9% | 104% | 98.6%
COc1ccc(-c2ccc3c(N4CCOC[C@@H]4C)nc(N4CCOC[C@@H]4C)nc3n2)cc1CO | -35% (active) | -6.65% (active) | -14.1% (active) | 8.32% (active) | 5.12% (active) | 21.9% | – | –
COc1ccc(F)c(F)c1C(=O)c1cnc(NC2CCN(S(C)(=O)=O)CC2)nc1N | -3.23% (active) | -11.8% (active) | -33.3% (active) | 0.808% (active) | 2.53% (active) | 4.77% (active) | -26.5% (active) | –
O=C(CNc1nc(-c2ccc(Cl)cc2)cs1)Nc1ccc(-c2nc3ccccc3s2)cc1 | 56.1% | 107% | 104% | 99.9% | 29.9% | 95.5% | 97.5% | –

SMILES | growth [1] | growth [2] | growth [3] | growth [4] | growth [5] | growth [6] | growth [7] | growth [8]
CN1CCN(c2ccc(C(=O)Nc3n[nH]c4ccc(Cc5cc(F)cc(F)c5)cc34)c(NC3CCOCC3)c2)CC1 | -65.6% (active) | 10.6% | -86.5% (active) | -79.2% (active) | -72% (active) | -95.5% (active) | -81.3% (active) | –
Cc1oc2c(C(=O)N/N=C\c3ccc(O)cc3O)c[nH]c2c1C | 25.7% | -8.94% (active) | 42.8% | 39.3% | 8.09% (active) | 10.8% | 9.7% (active) | –
FC(F)(F)c1ccc(CNc2ccc(Cc3c[nH]c4ncc(Cl)cc34)cn2)cn1 | -1.92% (active) | 26.3% | 6.37% (active) | 19% | 13.6% | 15.4% | 18.1% | 7.06% (active)
C[C@@H](Nc1cc(F)cc(F)c1)c1cc(C(=O)N(C)C)cc2c(=O)cc(N3CCOCC3)oc12 | -12.4% (active) | 34.2% | 64.8% | 60.5% | 25.2% | 55.8% | 55.3% | –
CC[C@@H]1C(=O)N(C)c2cnc(Nc3ccc(C(=O)NC4CCC(N5CCN(CC6CC6)CC5)CC4)cc3OC)nc2N1C(C)C (some centres not stated) | 7.48% (active) | 18.3% | -29.6% (active) | 12.2% | -24% (active) | -6.9% (active) | – | –
O=C(COc1cccc(/C=C2\Cc3ccc(Cl)cc3C2=O)c1)Nc1nccs1 | 55.5% | 87.3% | 86.6% | 110% | 35.1% | 64.5% | – | –
C=CCN1C(=O)c2cccc3c(-c4ccc5c(c4)ncn5C4CCCCC4)ccc(c23)C1=O | 11.2% | 17% | 39.4% | 86.3% | 37.6% | 32% | 75.2% | –
Cc1ccc(NC(=O)c2ccc(CN3CCN(C)CC3)cc2)cc1Nc1nc(-c2cccnc2)cs1 | -9.37% (active) | 41.2% | 45.4% | 42.1% | 28.5% | 18.1% | 68.3% | –
CCCCCCC1(/C=N/NC(N)=O)NC(=O)NC1=O (configuration not stated) | 87.8% | 94.1% | 101% | 104% | 91.2% | 84.2% | – | –
Fc1ccc(NCc2cn(-c3ccccc3)nc2-c2ccc(OCc3ccccc3)cc2)cc1Cl | 79.8% | 89.6% | 102% | 108% | 94.1% | 76.8% | 102% | –
CO[C@@H](C)Cn1c(=O)n(C)c2cnc3ccc(-c4cncc(C(C)(C)O)c4)cc3c21 | -21.9% (active) | -6.62% (active) | 0.636% (active) | 9.31% (active) | 6.25% (active) | 3.72% (active) | – | –
CC1=CC2c3oc(-c4ccccc4)c(C(=O)c4ccccc4)c3CNC2C=C1 (configuration not stated) | 91.3% | 103% | 107% | 97.1% | 84.2% | 92.2% | 102% | –
CNC(=O)c1ccccc1Nc1nc(Nc2ccc3c(c2OC)CCC[C@H](N2CCN(CCO)CC2)C3)ncc1Cl | -23.1% (active) | 29.7% | -27.6% (active) | -19.9% (active) | 6.63% (active) | -62.6% (active) | – | –
CC[C@H](CO)Nc1nc(NCc2ccccc2)c2ncn(C(C)C)c2n1 | 48.4% | 78.1% | 83.6% | 69.3% | 31.5% | 30.1% | – | –
CC(C)[C@@H]1CC[C@@H]2[C@@H]1[C@H](OC(=O)/C=C/c1ccccc1)[C@]1(C(C)C)C[C@@H](OC(=O)CO)[C@@]2(C)O1 | 52.2% | 20.5% | 101% | 99.4% | 71.7% | 65.2% | 79.9% | 82.6%
